From PMC7862700, “An all-to-all approach to the identification of sequence-specific readers for epigenetic DNA modifications on cytosine”

What was measured:
Assay in all cases: DAPPL (digital affinity profiling via proximity ligation, sequencing); 10 mM Tris-HCl pH 7.5, 50 mM NaCl, 1 mM DTT, 4% glycerol, room temperature, 30 min; GST-TFs on glutathione beads, 16-mer random dsDNA library, 0.1% formaldehyde crosslink after washing; high values mean tight binding
Settings in all cases: protein: recombinant; tags: N-terminal GST; dsDNA, one strand shown
FLI1 = target: T1, FLI1 (Homo sapiens, UniProt Q01543 1-452)
T1 sequence: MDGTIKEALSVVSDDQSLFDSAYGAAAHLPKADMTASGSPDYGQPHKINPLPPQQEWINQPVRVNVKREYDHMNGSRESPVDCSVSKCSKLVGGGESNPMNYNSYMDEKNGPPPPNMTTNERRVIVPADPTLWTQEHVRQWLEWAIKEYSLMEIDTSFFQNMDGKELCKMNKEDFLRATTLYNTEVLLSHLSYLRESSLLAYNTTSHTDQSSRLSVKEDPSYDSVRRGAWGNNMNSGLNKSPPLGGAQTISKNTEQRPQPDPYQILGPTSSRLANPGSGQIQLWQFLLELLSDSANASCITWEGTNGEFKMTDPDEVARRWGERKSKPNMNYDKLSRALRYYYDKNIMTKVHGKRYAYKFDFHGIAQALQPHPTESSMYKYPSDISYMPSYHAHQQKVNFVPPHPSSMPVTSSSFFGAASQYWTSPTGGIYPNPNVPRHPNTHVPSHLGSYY
Procedure, shortened: (§1)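 Human transcription factors carrying a GST fusion were produced in yeast, bound to glutathione beads, tagged with DNA barcodes and pooled together with a tag-only sample. Each pool was held with 200 nmole of a random double-stranded 16-mer DNA library in Tris/NaCl/DTT/glycerol buffer for 30 min at room temperature, then washed, crosslinked in 0.1% formaldehyde, proximity-ligated with BsaI/T4 ligase (1 h, 37 °C), PCR-amplified and sequenced on an Illumina NextSeq500. Binding signal is the read frequency of each hexamer for a given factor divided by its frequency in the tag-only sample.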

ELK1 = target: T2, ELK1 (Homo sapiens, UniProt P19419 1-428)
T2 sequence: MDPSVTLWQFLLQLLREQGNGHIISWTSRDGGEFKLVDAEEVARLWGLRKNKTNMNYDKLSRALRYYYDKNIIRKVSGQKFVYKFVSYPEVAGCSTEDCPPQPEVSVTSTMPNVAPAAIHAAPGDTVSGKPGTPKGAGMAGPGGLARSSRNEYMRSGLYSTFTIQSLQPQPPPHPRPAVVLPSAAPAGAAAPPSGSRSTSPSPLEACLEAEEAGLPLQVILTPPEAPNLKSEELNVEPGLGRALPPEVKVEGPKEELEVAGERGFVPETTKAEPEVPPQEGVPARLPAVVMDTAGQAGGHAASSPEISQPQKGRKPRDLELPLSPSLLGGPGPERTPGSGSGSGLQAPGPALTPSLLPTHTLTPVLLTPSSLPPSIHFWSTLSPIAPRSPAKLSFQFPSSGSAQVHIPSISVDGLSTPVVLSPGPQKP
Procedure, shortened: as §1

GABPA = target: T3, GABPA (Homo sapiens, UniProt Q06546 1-454)
T3 sequence: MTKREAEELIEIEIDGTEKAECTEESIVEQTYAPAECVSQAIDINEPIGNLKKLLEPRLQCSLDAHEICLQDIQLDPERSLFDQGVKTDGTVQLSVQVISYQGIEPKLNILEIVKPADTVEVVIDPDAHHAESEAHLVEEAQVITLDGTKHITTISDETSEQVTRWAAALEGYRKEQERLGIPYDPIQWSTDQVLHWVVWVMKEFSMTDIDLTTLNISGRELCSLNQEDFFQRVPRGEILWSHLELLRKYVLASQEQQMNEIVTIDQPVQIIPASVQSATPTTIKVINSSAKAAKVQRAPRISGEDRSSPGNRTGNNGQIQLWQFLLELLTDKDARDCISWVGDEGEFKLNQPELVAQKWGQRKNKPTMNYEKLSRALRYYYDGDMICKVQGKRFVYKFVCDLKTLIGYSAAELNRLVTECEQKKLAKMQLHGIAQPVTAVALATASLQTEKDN
Procedure, shortened: as §1

ELF1 = ELF1 (Homo sapiens, UniProt P32519 1-619)
Procedure, shortened: as §1

EHF = target: T4, EHF (Homo sapiens, UniProt Q9NZC4 1-300)
T4 sequence: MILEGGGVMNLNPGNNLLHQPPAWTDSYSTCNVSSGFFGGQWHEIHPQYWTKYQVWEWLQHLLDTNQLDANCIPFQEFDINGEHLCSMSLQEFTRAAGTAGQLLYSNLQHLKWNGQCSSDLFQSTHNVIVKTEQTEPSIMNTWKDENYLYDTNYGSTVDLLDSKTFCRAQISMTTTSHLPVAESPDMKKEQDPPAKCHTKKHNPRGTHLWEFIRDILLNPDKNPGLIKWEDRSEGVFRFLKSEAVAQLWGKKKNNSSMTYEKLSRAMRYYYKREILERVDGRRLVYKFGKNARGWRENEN
Procedure, shortened: as §1

SPI1 = SPI1 (Homo sapiens, UniProt P17947 1-270)
Procedure, shortened: as §1

SPIB = SPIB (Homo sapiens, UniProt Q01892 1-262)
Procedure, shortened: as §1

ELK3 = target: T5, ELK3 (Homo sapiens, UniProt P41970 1-407)
T5 sequence: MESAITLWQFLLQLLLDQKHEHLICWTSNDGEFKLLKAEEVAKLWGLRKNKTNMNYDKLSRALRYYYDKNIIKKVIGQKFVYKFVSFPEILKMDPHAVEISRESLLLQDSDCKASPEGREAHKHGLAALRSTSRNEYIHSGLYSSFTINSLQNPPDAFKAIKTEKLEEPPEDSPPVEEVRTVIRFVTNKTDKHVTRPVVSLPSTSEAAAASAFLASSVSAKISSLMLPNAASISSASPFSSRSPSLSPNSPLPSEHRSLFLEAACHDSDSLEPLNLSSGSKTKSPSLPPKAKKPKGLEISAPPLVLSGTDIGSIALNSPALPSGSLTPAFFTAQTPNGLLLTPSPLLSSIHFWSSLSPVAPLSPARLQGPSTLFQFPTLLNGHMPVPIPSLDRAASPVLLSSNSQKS
Procedure, shortened: as §1

FEV = target: T6, FEV (Homo sapiens, UniProt Q99581 1-238)
T6 sequence: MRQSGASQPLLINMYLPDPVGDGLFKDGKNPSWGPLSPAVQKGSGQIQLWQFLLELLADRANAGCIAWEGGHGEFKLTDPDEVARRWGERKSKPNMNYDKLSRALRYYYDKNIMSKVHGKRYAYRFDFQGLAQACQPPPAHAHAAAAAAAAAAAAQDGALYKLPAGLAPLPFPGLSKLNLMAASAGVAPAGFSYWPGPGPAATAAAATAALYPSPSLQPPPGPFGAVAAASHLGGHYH
Procedure, shortened: as §1

ETV5 = ETV5 (Homo sapiens, UniProt P41161 1-510)
Procedure, shortened: as §1

SPIC = target: T7, SPIC (Homo sapiens, UniProt Q8N5J4 1-248)
T7 sequence: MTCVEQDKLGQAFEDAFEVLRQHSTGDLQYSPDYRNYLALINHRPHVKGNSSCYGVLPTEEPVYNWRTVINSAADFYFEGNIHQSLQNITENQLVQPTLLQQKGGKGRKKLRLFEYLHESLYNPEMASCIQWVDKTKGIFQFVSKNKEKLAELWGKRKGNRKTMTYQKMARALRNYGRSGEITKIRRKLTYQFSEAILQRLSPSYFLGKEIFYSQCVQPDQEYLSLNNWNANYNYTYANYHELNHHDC
Procedure, shortened: as §1

ELF4 = ELF4 (Homo sapiens, UniProt Q99607 1-663)
Procedure, shortened: as §1

ELK4 = target: T8, ELK4 (Homo sapiens, UniProt P28324-2 1-405)
T8 sequence: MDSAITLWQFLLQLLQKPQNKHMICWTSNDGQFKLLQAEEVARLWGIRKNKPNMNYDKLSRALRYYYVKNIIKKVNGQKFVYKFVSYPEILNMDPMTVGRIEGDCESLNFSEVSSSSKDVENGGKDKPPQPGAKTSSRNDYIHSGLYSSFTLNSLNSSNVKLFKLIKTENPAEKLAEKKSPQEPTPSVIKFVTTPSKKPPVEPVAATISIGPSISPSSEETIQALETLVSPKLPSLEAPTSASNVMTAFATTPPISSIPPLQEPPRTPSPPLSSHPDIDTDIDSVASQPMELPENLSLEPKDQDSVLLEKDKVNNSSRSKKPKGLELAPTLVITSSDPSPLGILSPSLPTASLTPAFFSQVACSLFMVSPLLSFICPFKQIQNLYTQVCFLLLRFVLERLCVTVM
Procedure, shortened: as §1

ETV2 = target: T9, ETV2 (Homo sapiens, UniProt O00321 1-342)
T9 sequence: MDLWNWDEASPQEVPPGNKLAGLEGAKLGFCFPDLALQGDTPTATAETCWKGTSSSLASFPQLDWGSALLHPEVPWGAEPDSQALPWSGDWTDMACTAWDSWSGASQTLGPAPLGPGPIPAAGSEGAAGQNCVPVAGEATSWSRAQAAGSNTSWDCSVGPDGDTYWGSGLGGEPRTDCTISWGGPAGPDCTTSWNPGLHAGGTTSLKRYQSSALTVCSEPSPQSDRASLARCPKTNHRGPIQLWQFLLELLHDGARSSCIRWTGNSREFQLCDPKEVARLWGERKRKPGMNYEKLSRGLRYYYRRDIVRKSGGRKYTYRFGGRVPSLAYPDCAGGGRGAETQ
Procedure, shortened: as §1

ELF3 = target: T10, ELF3 (Homo sapiens, UniProt P78545 1-371)
T10 sequence: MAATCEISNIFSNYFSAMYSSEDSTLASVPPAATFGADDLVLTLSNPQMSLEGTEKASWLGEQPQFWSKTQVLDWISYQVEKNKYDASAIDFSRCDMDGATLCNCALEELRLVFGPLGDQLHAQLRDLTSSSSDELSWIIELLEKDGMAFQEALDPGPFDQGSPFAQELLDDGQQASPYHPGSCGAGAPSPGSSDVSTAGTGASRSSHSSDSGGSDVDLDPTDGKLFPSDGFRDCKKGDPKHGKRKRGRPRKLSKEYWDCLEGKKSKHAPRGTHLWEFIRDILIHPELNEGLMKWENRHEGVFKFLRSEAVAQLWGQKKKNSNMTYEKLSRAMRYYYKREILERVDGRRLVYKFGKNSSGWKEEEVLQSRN
Procedure, shortened: as §1

ERG = target: T11, ERG (Homo sapiens, UniProt P11308 1-479)
T11 sequence: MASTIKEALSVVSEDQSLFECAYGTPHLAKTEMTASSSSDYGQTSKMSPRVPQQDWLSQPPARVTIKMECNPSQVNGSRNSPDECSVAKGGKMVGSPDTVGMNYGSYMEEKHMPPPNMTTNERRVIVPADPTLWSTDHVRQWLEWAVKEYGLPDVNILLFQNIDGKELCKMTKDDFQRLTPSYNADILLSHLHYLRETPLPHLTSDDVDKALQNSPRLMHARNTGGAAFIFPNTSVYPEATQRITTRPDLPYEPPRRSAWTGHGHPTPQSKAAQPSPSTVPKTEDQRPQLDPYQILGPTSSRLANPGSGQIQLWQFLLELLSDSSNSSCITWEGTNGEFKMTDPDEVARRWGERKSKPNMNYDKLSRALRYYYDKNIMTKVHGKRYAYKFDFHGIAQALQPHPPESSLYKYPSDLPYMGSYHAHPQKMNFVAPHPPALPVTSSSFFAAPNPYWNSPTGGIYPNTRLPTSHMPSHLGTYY
Procedure, shortened: as §1

ETV1 = ETV1 (Homo sapiens, UniProt P50549 1-477)
Procedure, shortened: as §1

Chain of SPIB (Q01892 whole entry): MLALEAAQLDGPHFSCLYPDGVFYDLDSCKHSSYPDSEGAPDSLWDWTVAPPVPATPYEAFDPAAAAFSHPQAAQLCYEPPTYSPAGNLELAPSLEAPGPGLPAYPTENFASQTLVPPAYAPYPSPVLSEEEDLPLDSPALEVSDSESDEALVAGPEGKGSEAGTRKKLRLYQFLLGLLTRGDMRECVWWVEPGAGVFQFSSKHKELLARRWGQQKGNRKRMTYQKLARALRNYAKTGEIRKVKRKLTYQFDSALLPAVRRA
Chain of ELF4 (Q99607 whole entry): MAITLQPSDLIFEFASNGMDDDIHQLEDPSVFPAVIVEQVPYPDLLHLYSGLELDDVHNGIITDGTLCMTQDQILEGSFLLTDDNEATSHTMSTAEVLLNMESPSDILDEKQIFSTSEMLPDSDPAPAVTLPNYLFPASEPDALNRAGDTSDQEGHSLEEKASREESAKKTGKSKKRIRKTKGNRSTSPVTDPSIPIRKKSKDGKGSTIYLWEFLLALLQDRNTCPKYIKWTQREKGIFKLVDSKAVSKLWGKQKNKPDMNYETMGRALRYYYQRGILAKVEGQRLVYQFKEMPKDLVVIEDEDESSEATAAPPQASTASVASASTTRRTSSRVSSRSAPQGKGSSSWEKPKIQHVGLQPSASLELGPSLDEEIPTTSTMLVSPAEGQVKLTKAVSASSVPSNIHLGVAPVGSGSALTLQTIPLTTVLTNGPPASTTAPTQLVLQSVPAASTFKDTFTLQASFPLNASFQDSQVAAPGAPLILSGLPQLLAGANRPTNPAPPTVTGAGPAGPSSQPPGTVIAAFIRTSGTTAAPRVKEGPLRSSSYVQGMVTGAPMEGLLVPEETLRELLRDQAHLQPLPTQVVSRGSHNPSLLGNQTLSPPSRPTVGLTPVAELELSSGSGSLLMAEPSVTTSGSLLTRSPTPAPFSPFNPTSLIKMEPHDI
Chain of ETV5 (P41161 whole entry): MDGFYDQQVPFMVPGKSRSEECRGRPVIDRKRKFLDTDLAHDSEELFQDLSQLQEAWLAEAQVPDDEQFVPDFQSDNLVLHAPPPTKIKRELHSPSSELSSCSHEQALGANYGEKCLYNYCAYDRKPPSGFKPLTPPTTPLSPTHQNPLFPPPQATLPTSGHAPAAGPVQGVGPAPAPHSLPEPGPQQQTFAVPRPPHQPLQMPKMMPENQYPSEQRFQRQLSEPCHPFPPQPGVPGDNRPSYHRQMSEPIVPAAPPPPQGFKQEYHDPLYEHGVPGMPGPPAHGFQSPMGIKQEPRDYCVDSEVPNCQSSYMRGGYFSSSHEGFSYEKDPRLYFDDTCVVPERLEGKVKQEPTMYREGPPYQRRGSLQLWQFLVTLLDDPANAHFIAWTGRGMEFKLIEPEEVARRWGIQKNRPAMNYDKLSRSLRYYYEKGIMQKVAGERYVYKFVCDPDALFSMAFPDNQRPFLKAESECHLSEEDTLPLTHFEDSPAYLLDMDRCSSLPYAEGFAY
Chain of ELF1 (P32519 whole entry): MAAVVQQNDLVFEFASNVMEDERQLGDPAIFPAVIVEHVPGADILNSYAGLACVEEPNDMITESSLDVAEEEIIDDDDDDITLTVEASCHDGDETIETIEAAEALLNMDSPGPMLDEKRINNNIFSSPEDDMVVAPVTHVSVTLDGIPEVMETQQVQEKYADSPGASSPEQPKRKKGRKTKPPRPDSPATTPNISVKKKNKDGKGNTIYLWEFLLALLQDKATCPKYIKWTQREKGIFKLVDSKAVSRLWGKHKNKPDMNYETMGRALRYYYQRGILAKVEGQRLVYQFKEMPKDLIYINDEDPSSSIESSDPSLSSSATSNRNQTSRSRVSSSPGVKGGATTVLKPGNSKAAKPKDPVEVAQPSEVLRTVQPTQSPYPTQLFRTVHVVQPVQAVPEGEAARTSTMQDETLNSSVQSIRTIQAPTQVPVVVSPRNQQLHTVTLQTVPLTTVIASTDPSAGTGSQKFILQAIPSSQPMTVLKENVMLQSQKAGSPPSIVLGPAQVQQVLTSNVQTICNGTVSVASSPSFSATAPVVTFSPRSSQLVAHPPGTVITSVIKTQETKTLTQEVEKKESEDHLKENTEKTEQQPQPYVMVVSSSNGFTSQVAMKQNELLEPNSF
Chain of ETV1 (P50549 whole entry): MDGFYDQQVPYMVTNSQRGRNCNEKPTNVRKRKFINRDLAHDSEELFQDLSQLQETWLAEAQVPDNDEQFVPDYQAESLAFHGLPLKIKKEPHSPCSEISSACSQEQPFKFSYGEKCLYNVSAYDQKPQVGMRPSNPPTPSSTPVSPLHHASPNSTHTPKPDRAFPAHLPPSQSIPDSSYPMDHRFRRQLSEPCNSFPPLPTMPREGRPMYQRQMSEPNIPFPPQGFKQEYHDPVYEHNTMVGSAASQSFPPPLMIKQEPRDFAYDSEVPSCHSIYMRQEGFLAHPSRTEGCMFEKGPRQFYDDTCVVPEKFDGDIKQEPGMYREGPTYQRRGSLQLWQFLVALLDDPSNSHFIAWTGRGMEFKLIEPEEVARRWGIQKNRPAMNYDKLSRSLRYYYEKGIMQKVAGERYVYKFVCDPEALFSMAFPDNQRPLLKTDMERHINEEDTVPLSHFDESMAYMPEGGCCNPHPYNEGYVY

Sequence | binding signal (FLI1) | binding signal (ELK1) | binding signal (GABPA) | binding signal (ELF1) | binding signal (EHF) | binding signal (SPI1) | binding signal (SPIB) | binding signal (ELK3) | binding signal (FEV) | binding signal (ETV5) | binding signal (SPIC) | binding signal (ELF4) | binding signal (ELK4) | binding signal (ETV2) | binding signal (ELF3) | binding signal (ERG) | binding signal (ETV1)
CGCCAA | 1.03 fold enrichment (6-mer frequency, TF over GST control) | 1.02 fold enrichment (6-mer frequency, TF over GST control) | 1.03 fold enrichment (6-mer frequency, TF over GST control) | 1.08 fold enrichment (6-mer frequency, TF over GST control) | 1.04 fold enrichment (6-mer frequency, TF over GST control) | 1.04 fold enrichment (6-mer frequency, TF over GST control) | 1.02 fold enrichment (6-mer frequency, TF over GST control) | 1.06 fold enrichment (6-mer frequency, TF over GST control) | 1.05 fold enrichment (6-mer frequency, TF over GST control) | 1.02 fold enrichment (6-mer frequency, TF over GST control) | 1.11 fold enrichment (6-mer frequency, TF over GST control) | 1.09 fold enrichment (6-mer frequency, TF over GST control) | 1.04 fold enrichment (6-mer frequency, TF over GST control) | 1.03 fold enrichment (6-mer frequency, TF over GST control) | 1.12 fold enrichment (6-mer frequency, TF over GST control) | – | –
CGCTTG | 1.1 fold enrichment (6-mer frequency, TF over GST control) | 1.14 fold enrichment (6-mer frequency, TF over GST control) | 1.09 fold enrichment (6-mer frequency, TF over GST control) | 1.07 fold enrichment (6-mer frequency, TF over GST control) | 1.04 fold enrichment (6-mer frequency, TF over GST control) | – | 1.25 fold enrichment (6-mer frequency, TF over GST control) | 1.07 fold enrichment (6-mer frequency, TF over GST control) | 1.08 fold enrichment (6-mer frequency, TF over GST control) | 1.06 fold enrichment (6-mer frequency, TF over GST control) | 1.16 fold enrichment (6-mer frequency, TF over GST control) | 1.01 fold enrichment (6-mer frequency, TF over GST control) | 1 fold enrichment (6-mer frequency, TF over GST control) | 1.07 fold enrichment (6-mer frequency, TF over GST control) | 1.2 fold enrichment (6-mer frequency, TF over GST control) | 1.05 fold enrichment (6-mer frequency, TF over GST control) | 1.15 fold enrichment (6-mer frequency, TF over GST control)
